# Screening results from PubChem BioAssay.
# Many of the other results were omitted from the sample, so hits are more common in it than they were.
# ST2 inh = IL1RL1 inhibition. AlphaLISA ST2-Fc/biotin-IL-33 interaction, 1 h. inhibition, % for hits at 17 µM. 2.3% of 78,000 active; in the data active = inhibition above about 30%
# Numbers without * were called inactive; i = inactive.
SMILES,ST2 inh
COc1ccc(CN2C[C@H](O)C[C@H]2c2nc(-c3ccccc3)no2)c(OC)c1OC,i
O=C(Nc1ccccc1[N+](=O)[O-])C1=C(O)CCn2c1nc1ccccc12,34%*
CC1CC(C)CN(S(=O)(=O)c2ccc(C(=O)Nc3nc(-c4cccs4)cs3)cc2)C1 (centres undefined),i
N#C/C(=C\c1ccc(-c2ccc3c(c2)C(=O)NC3=O)o1)c1nc2ncc(Br)cc2[nH]1,33%*
Cc1cc2ccccc2n1CCNS(C)(=O)=O,i
Nc1n[nH]c(-c2cccc([N+](=O)[O-])c2)n1,i
FC(F)(F)C1CN(c2ccc(-c3ccccc3)nn2)CCO1 (centres undefined),96%*
O=[N+]([O-])c1cc(N=Cc2nc(-c3ccccc3F)oc2O)ccc1Cl,i
O=C(O)C1=CC(=C(c2ccc(O)c(C(=O)O)c2)c2ccc(O)c(C(=O)O)c2)C=CC1=O,89%*
COc1ccc(CCC(=O)NCCc2cccc(Cl)c2)cc1,i
COc1ccc2oc(=Nc3ccccc3F)c(C(=O)NC(C)=O)cc2c1,i
Cn1cnc2cc(NCc3ccc(Br)cc3)ccc21,i
COc1ccc(Nc2ccccc2C(=O)O)cc1,35%*
O=C(CSc1nnc2c(n1)[nH]c1ccccc12)NCCc1ccccc1,i
Cc1cc(S(=O)(=O)N2CCN(S(=O)(=O)c3ccc(Cl)c(C)c3)CC2)ccc1Cl,i
Cc1ccc(CNS(=O)(=O)c2cc(Br)cc3c2N(C(=O)C2CC2)CC3)cc1,i
Cc1ccccc1OCC(=O)Nc1ccccc1I,i
CCCNc1ncc(CN2CCCC3(C2)C(=O)N(C)c2ccccc23)cn1 (centres undefined),i
N#Cc1cc2c(=O)n3ccccc3nc2n(CCCn2ccnc2)c1=N,31%*
Cc1cc(C)c(C(=O)N2CC=C(c3ccccc3)CC2)c(=O)[nH]1,i
CC(C)c1ccc(Nc2c(-c3ccco3)nc3ccccn23)cc1,i
CC(C)(C)c1ccc(C(=O)N2CCN(c3ccc([N+](=O)[O-])c(NCc4ccco4)c3)CC2)cc1,31%*
O=C(Nc1ccc(F)cc1F)c1cc(-c2ccc(Br)cc2)on1,i
CCCCN(CC)CCNC(=O)c1cc2cc3ccc(Cl)cc3nc2o1,i
COc1ccc(OCc2ccc(F)cc2)c(/C=C2\C(=O)NN(c3ccccc3)C2=O)c1,i
SMILES,ST2 inh
O=c1[nH]c(CN2CCOCC2)nc2c1C1(CCCC1)Cc1ccccc1-2,i
NNc1nc(N)c2c(n1)-c1ccccc1CC21CCCCC1,i
Cc1cccc(N(CC(=O)Nc2ccccc2Cl)S(=O)(=O)c2ccccc2)c1C,i
COCCn1c(CNS(=O)(=O)c2ccccc2)nc2cccnc21,i
CCCc1cc(=O)[nH]c(SCC(=O)Nc2ncccn2)n1,i
CCN(CC)S(=O)(=O)c1ccc(C(=O)Nc2nc(-c3cc(C)ccc3C)cs2)cc1,i
CCC1Oc2ccccc2N(CC(=O)NCCCN2CC(C)CC(C)C2)C1=O (centres undefined),i
COc1ccc(-n2c(C)c3c(C)nnc(C)c3c2C)cc1OC,31%*
O=C(CSc1nc(O)cc(=O)[nH]1)c1ccccc1,i
COc1ccc2cc3cc(C(=O)N4CCCC(C)C4)oc3nc2c1 (centres undefined),i
CCOc1ccccc1CN1CCSCC1,31%*
Cc1ccccc1CCC1CCCN(C(=O)c2cc(=O)[nH]c3ccccc23)C1 (centres undefined),i
Cc1[nH]nc(SCC(=O)NCc2cccs2)c1[N+](=O)[O-],i
CC1(C)C(=O)OC(/C(Br)=C/c2ccccc2)C(C)(C)C1=O (centres undefined),i
O=C(O)c1ccc(NC2=CC(=NS(=O)(=O)c3ccccc3)c3ccccc3C2=O)cc1,48%*
CCSc1nc2c(c(=O)n1-c1ccc(F)cc1)SCC2,i
O=C(Cc1c(C(=O)O)[nH]c2ccc(Cl)cc12)Nc1cccc(C(F)(F)F)c1,i
Cc1c(C(C)NCc2ccc(F)c(F)c2)cnn1-c1ccccc1 (centres undefined),i
CCOc1ccc(-n2c3nc(=O)n(C)c(=O)c-3cc3ccccc32)cc1,i
Cc1cccc(NC(c2ccccc2)c2ccc3ccc(C)nc3c2O)n1 (centres undefined),36%*
CCOc1ccc(-n2nc3ccc(NC(=O)c4cccnc4)cc3n2)cc1,i
Cc1ccc(N2NC(=O)/C(=C/c3ccc(Cl)cc3)C2=O)cc1Cl,i
COc1cccc(-c2nnc(NC(=O)c3ccc(S(=O)(=O)N4CCCC(C)C4)cc3)o2)c1 (centres undefined),i
O=C(CCc1ccccc1)Nc1c(-c2ccc(F)cc2)nc2ccccn12,i
O=C(Nc1ccc2c(c1)OCO2)c1ccc(Br)cc1,i
